The values below come from PubChem BioAssay (NCATS).

One assay has as its system MKL-2. Briefly: qHTS assay to identify novel small-molecules to repurpose for Merkel cell carcinoma treatment (AID 1296009). Also: nearly all actives have a fitted effect of over 60% in size. Also: potency is read from the fitted curve at half-maximal effect. As to conditions: MCC and control cell lines, CellTiter-Glo viability, 72 h; series mostly up to 46 µM. The gist of the method:
(§1)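 Luminescence from CellTiter-Glo, read 10 min after addition at room temperature, reported viability following a 72 hr, 37 degree celsius treatment with NPC or MIPE compounds in titration; values normalized to plate controls.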
A general note: qHTS replaces the single test concentration by a dilution series.

For another assay, the system named is C33A. Briefly: Primary qHTS to identify gynecologic anti-cancer compounds using libraries of approved drugs and bioactive compounds (AID 1345084). Also: nearly all actives have a fitted effect of over 55% in size. As to conditions: Gynecologic cancer cell panel viability, ATPlite luminescence, 48 h; series mostly up to 57.5 µM. The gist of the method:
(§2)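 Measured: luminescence after ATPlite addition (15 min, RT). Exposure: 48 h, 37 C, 5% CO2.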

For a further assay, the system named is CASKI. Described as above. The following applies: Gynecologic cancer cell panel viability, ATPlite luminescence, 48 h; series mostly up to 57.5 µM. A digest of the protocol: as §2
For orientation: ATP-based viability assays read luminescence as a measure of living cells.

The next assay has as its system Es-2. Described as above. The following applies: Gynecologic cancer cell panel viability, ATPlite luminescence, 48 h; series mostly up to 57.5 µM. The gist of the method:
as §2

For the next assay, the system named is HeLa. The description is as above. As to conditions: Gynecologic cancer cell panel viability, ATPlite luminescence, 48 h; series mostly up to 57.5 µM. A digest of the protocol:
as §2

A further assay relates to Hek293T. Described as above. The following applies: Gynecologic cancer cell panel viability, ATPlite luminescence, 48 h, control line for the selectivity index; series mostly up to 57.5 µM. A digest of the protocol:
as §2

For a further assay, the system named is JEG-3. The assay is described as above. As to conditions: Gynecologic cancer cell panel viability, ATPlite luminescence, 48 h; series mostly up to 57.5 µM. A digest of the protocol:
as §2

The next assay deals with OV90. The description is as above. As to conditions: Gynecologic cancer cell panel viability, ATPlite luminescence, 48 h; series mostly up to 57.5 µM. The gist of the method:
as §2

The test system of the next assay is PA-1. The assay is described as above. As to conditions: Gynecologic cancer cell panel viability, ATPlite luminescence, 48 h; series mostly up to 57.5 µM. A digest of the protocol: as §2
In a further assay the test system is SKOV3. Described as above. The following applies: Gynecologic cancer cell panel viability, ATPlite luminescence, 48 h; series mostly up to 57.5 µM. The gist of the method: as §2
The subject of another assay is Tov-21-G. Described as above. The following applies: Gynecologic cancer cell panel viability, ATPlite luminescence, 48 h; series mostly up to 57.5 µM. The gist of the method: as §2
Another assay concerns Tov112D. The assay is described as above. As to conditions: Gynecologic cancer cell panel viability, ATPlite luminescence, 48 h; series mostly up to 57.5 µM. A digest of the protocol:
as §2

In the next assay the test system is UISO. Kind of assay: qHTS assay to identify novel small-molecules to repurpose for Merkel cell carcinoma treatment (AID 1296009). Also: nearly all actives have a fitted effect of over 60% in size. Also: potency is read from the fitted curve at half-maximal effect. The following applies: MCC and control cell lines, CellTiter-Glo viability, 72 h; series mostly up to 46 µM. A digest of the protocol:
as §1

In another assay the test system is CAOV3. Briefly: Primary qHTS to identify gynecologic anti-cancer compounds using libraries of approved drugs and bioactive compounds (AID 1345084). Also: nearly all actives have a fitted effect of over 55% in size. The following applies: Gynecologic cancer cell panel viability, ATPlite luminescence, 48 h; series mostly up to 57.5 µM. A digest of the protocol: as §2
A short description of assay [1]: Drug repurposing screens with cells derived from glioblastoma tumor samples (AID 1345199). Also: potency is read from the fitted curve at half-maximal effect. As to all read-outs here: nearly all actives have a fitted effect of over 40% in size. The following applies: GBM patient neurospheres viability, ATP luminescence, 48 h; for Potency: tumour line A. A digest of the protocol: (§3)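 Primary testing used CD133+ neurospheres from four GBM patients, seven concentrations, 48 h exposure and ATP-based viability; confirmation added three slower-growing patient lines.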

The next assay relates to astro. The assay is described as above. The following applies: viability, ATP luminescence, 48 h; series mostly up to 45.9 µM. A digest of the protocol:
as §3

The test system of a further assay is NIH3T3. Kind of assay: qHTS assay to identify novel small-molecules to repurpose for Merkel cell carcinoma treatment (AID 1296009). Also: nearly all actives have a fitted effect of over 60% in size. Also: potency is read from the fitted curve at half-maximal effect. The following applies: MCC and control cell lines, CellTiter-Glo viability, 72 h; series mostly up to 44.8 µM. A digest of the protocol:
as §1

The test system of a further assay is WaGa. The description is as above. The following applies: MCC and control cell lines, CellTiter-Glo viability, 72 h; series mostly up to 46 µM. A digest of the protocol: as §1
[2] abbreviates: at 45.9 µM (top of the series), tumour line B.
Setting [3] is: at 45.9 µM (top of the series), tumour line D.

Each structure is given as a SMILES string. Inconclusive results are not listed. Values without a mark were called inactive. The source made the active and inactive calls. Calls follow the shape of the dose curve; as a rule, active = well fitted curve in the direction sought with a large enough effect; inconclusive = small, poorly fitted or top-dose-only effect, or another doubt; inactive = no such curve, though single readings can be large; an effect the other way counts as inactive or inconclusive.
% is scaled to controls: 0 for no effect and ±100 for the full control effect.

Consider `CCCCC[C@H](O)C=C[C@H]1[C@H](O)CC(=O)[C@H]1CC=CCCCC(=O)O`, for which, in the assay with MKL-2, the Potency is 16.6 µM (active). Also, the Potency result in the assay with C33A, with CASKI, with Es-2, with HeLa, in the assay with Hek293T and in the assay with JEG-3 was “inactive” each time. For the same compound, the Potency result in the assay with OV90, in the assay with PA-1, in the assay with SKOV3, in the assay with Tov-21-G and in the assay on Tov112D was “inactive” throughout.
`CN(C)CCN(C)C(=O)c1ccc(NC(=O)Nc2ccc(-c3nc(N4CCOCC4)c4ccn(CC(F)(F)F)c4n3)cc2)cc1`: in the assay with UISO, the Potency is 0.105 µM (active).
On to `O=C(CCCN1CCN(c2ccc(F)cc2)CC1)NC1c2ccccc2CSc2ccccc21` (stereo not drawn), for which the Potency entry in the assay with C33A, with CAOV3, in the assay with CASKI, in the assay on Es-2, in the assay with HeLa and with Hek293T was “inactive” each time. The Potency entry in the assay with JEG-3, with PA-1, in the assay on SKOV3, in the assay on Tov-21-G, in the assay with Tov112D and in the assay on astro was “inactive” each time. Also, the activity, negative = cell killing in assay [1] (setting [2]) was -21%; in [1] (setting [3]), -27.4%. In addition, in assay [1], the Potency is 3.98 µM (active).
For `Cc1ccc(C(=O)N(CCCN)[C@@H](c2nc3cc(Cl)ccc3c(=O)n2Cc2ccccc2)C(C)C)cc1`, in the assay on UISO, the Potency entry is “inactive”.
Consider `CC(C)CN(C[C@@H](O)[C@H](Cc1ccccc1)NC(=O)O[C@H]1CO[C@H]2OCC[C@H]21)S(=O)(=O)c1ccc(N)cc1`, for which the Potency result with NIH3T3, in the assay on UISO and in the assay with astro was “inactive” each time. The activity, negative = cell killing is -11.9% in assay [1] (setting [2]); -22.5% in assay [1] (setting [3]); -17% in assay [1] (at 46.1 µM (top of the series), tumour line C). Further, the Potency in assay [1] is 17.8 µM (active).
As to `COC(=O)Nc1ccc(-c2nc(N3CCOCC3)c3cnn(C4CCN(C(=O)OC)CC4)c3n2)cc1`, the Potency in the assay on UISO is 0.526 µM (active); in the assay on WaGa, 6.62 µM (active).
For the compound `Oc1cc(O)cc(C=Cc2ccc(O)c(O)c2)c1`, the Potency in the assay with WaGa is 18.7 µM (active).
For `Cc1[nH]c(C=C2C(=O)Nc3ccc(S(=O)(=O)N(C)c4cccc(Cl)c4)cc32)c(C)c1C(=O)N1CCN(C)CC1`, the Potency with MKL-2 and in the assay on WaGa was 20.9 µM (active) each time.
In the case of `COc1ccc2nc3cc(Cl)ccc3c(Nc3cc(CN4CCCC4)c(O)c(CN4CCCC4)c3)c2n1`, in the assay with UISO, the Potency result is “inactive”. Further, the Potency with WaGa was 18.7 µM (active).
Turning to `CN(C)CCCNC(=O)c1ccc(-c2cc(O)c3ncccc3c2)cc1`, the Potency result in the assay on C33A, in the assay on CAOV3, in the assay with CASKI, in the assay with Es-2, with HeLa and in the assay with Hek293T was “inactive” each time. Also, the Potency entry in the assay with JEG-3 and in the assay on SKOV3 was “inactive” in each case.
Turning to `CN(C)CCOc1cc(-c2cn[nH]c2)ccc1NC(=O)C1COc2ccccc2O1` (stereo not drawn), the Potency entry in the assay with C33A, in the assay on CAOV3, in the assay on CASKI, with Es-2, with HeLa and in the assay on Hek293T was “inactive” throughout. The Potency result in the assay with JEG-3, in the assay on OV90, with PA-1, with SKOV3, with Tov-21-G and in the assay on Tov112D was “inactive” throughout.
In the case of `COc1c(C)c2c(c(O)c1CC=C(C)CCC(=O)OCCN1CCOCC1)C(=O)OC2`, the Potency with MKL-2 was 1.32 µM (active); in the assay on WaGa it was 2.64 µM (active).
For the compound `COc1cc2nccc(Oc3ccc(NC(=O)Nc4cc(C)on4)c(Cl)c3)c2cc1OC`, in the assay on WaGa, the Potency was 23.5 µM (active). In addition, the Potency result in the assay on Hek293T and with JEG-3 was “inactive” throughout.
`CCOC(=O)[C@@H](N)CCC(=O)N[C@@H](CSCc1ccccc1)C(=O)N[C@@H](C(=O)OCC)c1ccccc1`: the Potency entry in the assay on UISO and in the assay on WaGa was “inactive” in each case.
As for `CCN(CCO)CCCOc1ccc2c(Nc3cc(CC(=O)Nc4cccc(F)c4)[nH]n3)ncnc2c1`, the Potency result in the assay on UISO, in the assay with C33A, in the assay with CAOV3, with Es-2, in the assay on HeLa and with Hek293T was “inactive” each time. In addition, the Potency entry in the assay on JEG-3, in the assay on SKOV3 and in the assay with Tov-21-G was “inactive” in each case.
For the compound `O=C(Nc1ccc(OC(F)(F)F)cc1)c1sccc1NCc1ccnc2ccccc12`, the Potency entry in the assay on C33A, with CASKI, with Es-2, with HeLa, in the assay with Hek293T and with JEG-3 was “inactive” each time. The Potency entry with SKOV3, with Tov-21-G and with Tov112D was “inactive” in each case.
As for `Cc1csc(-c2nnc(Nc3ccc(Oc4ncccc4-c4ccnc(N)n4)cc3)c3ccccc23)c1`, the Potency result in the assay with UISO, with C33A, with CASKI, in the assay on HeLa, in the assay with Hek293T and in the assay with JEG-3 was “inactive” each time. In addition, the Potency result in the assay on OV90, in the assay on PA-1 and with Tov-21-G was “inactive” in each case. In addition, the Potency in the assay with WaGa was 0.0118 µM (active).
